Inconclusive results are not listed. Active and inactive are the calls of the source. The call rests on the fitted dose curve; in most records, active means well fitted curve in the direction sought with a large enough effect; inconclusive means small, poorly fitted or top-dose-only effect, or another doubt; inactive means no such curve, though single readings can be large; an effect the other way counts as inactive or inconclusive.
Assays:
[1] = HPAF-II 24hr Apoptosis Induction qHTS against the NCATS CANVASS Library (AID 1347356)
Method in brief: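 HPAF-II cells (500/well) exposed to compounds in 11-point series for 24 h at 37 degrees C; caspase-3/7 activity read by Caspase-Glo luminescence after 15 min at room temperature. Doxorubicin titration as control.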

[2] = HEK293 24hr Apoptosis Induction qHTS against the NCATS CANVASS Library (AID 1347359)
Method in brief: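 HEK293 cells, 500 per well, exposed to an 11-point compound series for 24 hours at 37 degrees C. Caspase 3/7 activity read by Caspase-Glo luminescence (DEVD substrate) after 15 min at room temperature.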

[3] = HPAF-II 18hr Apoptosis Induction qHTS against the NCATS CANVASS Library (AID 1347360)
Method in brief: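 Seed HPAF-II cells at 500/well in DMEM + 10% FBS, pin-transfer compounds, incubate 18 hours at 37 degrees C/5% CO2, add Caspase-Glo 3/7 reagent, wait 15 min, read luminescence.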

[4] = system: NAD(P)H diaphorase (Clostridium kluyveri); assay: Diaphorse counterscreen qHTS: Assay Interference Panel against the NCATS CANVASS Library (AID 1347362)
Method in brief: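 Clostridium kluyveri diaphorase in PBS + 0.01% Tween-20 preincubated 15 min with compounds. Resazurin and NADH then added for 5 min at room temperature in the dark; resorufin fluorescence read (ex 525, em 598).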

[5] = qHTS for ATAD5 Agonist screened against the NCATS CANVASS Library (AID 1347367);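 further: luciferase reporter driven by ATAD5 which rises upon DNA damage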
Method in brief: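 HEK293T-ATAD5 luc reporter; 2000 cells/well; 5hr settle; cpd 11-pt qHTS; 16hr 37C 5% CO2 dark; viability by CellTiter-Fluor (AFC fluorescence); then luciferase luminescence, 30min RT.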

[6] = qHTS for ATAD5 Antagonist screened against the NCATS CANVASS Library (AID 1347370); further: nearly all actives have a fitted effect of over 65% in size; further: potency means the concentration at half of the fitted maximal effect
Method in brief: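 HEK293T cells with stably integrated ATAD5-luciferase reporter, 2000/well, 5 h attachment; compounds plus 10 µM 5-fluorouridine, 16 h at 37 °C. Luciferase luminescence read, with CellTiter-Fluor viability read first.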

[7] = J3T Cancer Cell Toxicity qHTS against the NCATS CANVASS Library (AID 1347371); further: potency means the concentration at half of the fitted maximal effect
Method in brief: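 J3T dog glioma cells, 500 per well, treated 72 h at 37C with compounds (11-point qHTS); viability from ATP content by CellTiterGlo luminescence; bortezomib titration as control.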

[8] = target: Nuclear receptor subfamily 1 group I member 3 (Homo sapiens) (UniProt Q14994); assay: qHTS for Constitutive Androstane Receptor (CAR) Antagonist screened against the NCATS CANVASS Library (AID 1347372);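 further: cells stimulated with 50 nM CITCO agonist so inhibition reflects antagonism; series mostly up to about 46 µM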
Method in brief: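 HepG2 cells stably carrying hCAR and CYP2B6-2.2kb luciferase reporter, 2500 cells/well, compound with 50 nM CITCO agonist for 24hr at 37C. ONE-Glo luminescence measured CAR activity; CellTiter-Fluor read viability.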

[9] = target: Nuclear receptor subfamily 1 group I member 3 (Homo sapiens) (UniProt Q14994); assay: qHTS for Constitutive Androstane Receptor (CAR) Agonist screened against the NCATS CANVASS Library (AID 1347373);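 further: every well also contained 1.5 µM PK11195 alongside the test compound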; further: potency means the concentration at half of the fitted maximal effect
Method in brief: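 HepG2 cells stably carrying hCAR and a CYP2B6-2.2kb luciferase reporter, treated 24hr at 37C with compounds plus 1.5uM PK11195; activation by ONE-Glo luminescence, viability by CellTiter-Fluor.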

[10] = qHTS for Hypoxia signaling pathway (HIF-1) agonists against the NCATS CANVASS Library (AID 1347375)
Method in brief: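 HRE-bla ME-180 cells (0.5% dialyzed FBS) were pre-incubated 5 hrs at 37C, then exposed to compounds in an 11-point series for 17 hrs. Read-out was CCF4-AM beta-lactamase FRET (460/530 nm emissions), with CellTiter-Glo viability in the same wells.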

[11] = 10-beta competent E. coli microbial cell viability qHTS against the NCATS CANVASS Library (AID 1347376); further: series mostly up to about 46 µM
Method in brief: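 10-beta competent E. coli (0.2 OD) were exposed overnight at 37C to compounds in an 11-point series. Viability was read as ATP-dependent BacTiter-Glo luminescence after 20 min at room temperature.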

[12] = qHTS for H2AX Agonists against the NCATS CANVASS Library (AID 1347378);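 further: phospho-H2AX S139 level in CHO-K1 lysates by TR-FRET emission ratio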
Method in brief: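 CHO-K1, 1000 cells/well, o/n 37C; cpd several conc, 3 hr 37C, 0.76% DMSO; lyse 30 min RT; cryptate anti-pH2AX(S139) + d2 anti-H2AX, 24 hr RT; HTRF 665/620.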

[13] = Inflammasome Signaling qHTS Counterscreen: IL-1-beta AlphaLISA counterscreen against the NCATS CANVASS Library (AID 1347381);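 further: cell-free check with purified IL-1β in medium and no THP-1 cells; series mostly up to about 57 µM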
Method in brief: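 Cell-free interference check: compounds added to medium spiked with 4 pg purified IL-1β. Anti-IL-1β acceptor beads (6 ug/mL) with 0.6 nM biotinylated antibody added for 1 h at RT, then streptavidin donor beads (24 ug/mL) for 30 min in the dark. AlphaLISA read at 680/615 nm.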

[14] = Cytotoxicity qHTS for assessment of Hepg2 cells membrane integrity screened against the NCATS CANVASS Library (AID 1347387)
Method in brief: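 HepG2 cells (2000/well) attached overnight, then exposed 5 hr at 37C to compounds in an 11-point series (0.59 nM - 46 uM final). LDH release from damaged membranes read fluorometrically (CytoTox-ONE; 560/590 nm) after 10 min at room temperature.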

[15] = qHTS for Activators of p53 Stress Response Pathway screened against the NCATS CANVASS Library (AID 1347388); further: potency means the concentration at half of the fitted maximal effect
Method in brief: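 p53RE-bla HCT-116 cells (4000/well) were pre-incubated for 5 h, then treated with compound (11 points) for 16 h at 37C. After 2 h with CCF4, the 460/530 nm ratio gave reporter activation; CellTiter-Glo measured viability.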

[16] = qHTS assay for small molecule disruptors of mitochondrial membrane potential screened against the NCATS CANVASS Library (AID 1347389); further: series mostly up to about 46 µM; nearly all actives have a fitted effect of over 60% in size
Method in brief: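 HepG2 cells (2,000/well) plated overnight, then exposed to compounds in 11-point qHTS series for 1 h at 37C before 30 min Mito-MPS dye; depolarization read as fall in red aggregate (590 nm) to green monomer (535 nm) fluorescence.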

[17] = Secretion counterscreen for inhibitors of the SERCaMP assay screened against the NCATS CANVASS Library (AID 1347390);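 further: light from luciferase secreted into medium read as a measure of general secretion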; further: potency means the concentration at half of the fitted maximal effect
Method in brief: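 SH-SY5Y-GLuc STOP cells; 4 h attach; cpds 0.001 - 77 uM (qHTS, 11 pts), 20 h 37C/5% CO2; coelenterazine in glow buffer; luminescence, 5 s exposure.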

[18] = qHTS for activators of dead-cell proteases activity screened against the NCATS CANVASS Library (AID 1347392);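 further: luminescence from protease leaking out of membrane-damaged cells cleaving impermeant substrate; rising signal means more cytotoxicity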
Method in brief: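 HepG2 cells, 2000/well, attached 18 h at 37C, then exposed to compounds (11-point qHTS) for 5 h. Dead-cell protease release read as luminescence from cell-impermeant AAF-aminoluciferin substrate after 15 min at room temperature.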

[19] = Vero-766 cells viability qHTS against the NCATS CANVASS Library: Counterscreen for Zika virus inhibition assay (AID 1347394); further: nearly all actives have a fitted effect of over 60% in size; further: potency means the concentration at half of the fitted maximal effect
Method in brief: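 Vero 766, no virus; 1000 cells/well; o/n attach; cpd 11-pt; 72 h, 37C, 5% CO2; CTG luminescence; cell-free media wells = 100% inhibition.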

[20] = G06 Cancer Cell Toxicity qHTS against the NCATS CANVASS Library (AID 1347368); further: nearly all actives have a fitted effect of over 60% in size; further: potency means the concentration at half of the fitted maximal effect
Method in brief: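 G06 dog glioma cells, 500 per well, exposed 72 hr at 37C, 5% CO2 to compounds in an 11-point series. Cytotoxicity read as ATP content by CellTiterGlo luminescence.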

Measured: Potency

Sequence of Nuclear receptor subfamily 1 group I member 3 (Homo sapiens) (Q14994 whole entry, looked up): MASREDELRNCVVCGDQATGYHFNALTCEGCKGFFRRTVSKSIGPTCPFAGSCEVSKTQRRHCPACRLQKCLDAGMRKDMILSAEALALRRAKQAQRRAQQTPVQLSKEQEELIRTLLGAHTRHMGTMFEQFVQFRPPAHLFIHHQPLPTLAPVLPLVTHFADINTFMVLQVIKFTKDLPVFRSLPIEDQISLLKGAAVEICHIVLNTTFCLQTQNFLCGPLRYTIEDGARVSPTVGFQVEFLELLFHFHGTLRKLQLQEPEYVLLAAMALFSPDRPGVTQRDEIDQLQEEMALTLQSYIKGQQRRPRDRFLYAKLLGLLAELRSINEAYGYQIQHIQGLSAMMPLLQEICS

C/C(=C\[C@@H](C)CC/C=C/CC/C=C/C(=O)O)[C@H](O)[C@H](C)C(=O)CCCC1CC(=O)NC(=O)C1
not listed: [20]
inactive: all other assays above

C[C@H](c1cnc(N)[nH]1)c1ccc(O)c2[nH]cc(-c3cnc(-c4c[nH]c5ccccc45)c(=O)[nH]3)c12
not listed: [4] | [10] | [13] | [15] | [16] | [20]
inactive: all other assays above

CC[C@@H]1[C@H](C)[C@H](c2cc(OC)c(OC)cc2OC)[C@@H](C)[C@H](c2cc(OC)c(OC)cc2OC)[C@]12C=C(OC)C(=O)C=C2OC
active: [6] 23.4 µM | [19] 20.9 µM
inactive: [1] | [2] | [5] | [7] | [8] | [9] | [13] | [14]

C/C=C/c1cc2c(c(=O)o1)C(=O)[C@@H](O)[C@H](C)O2
active: [20] 5.26 µM | [7] 26.4 µM | [15] 37.1 µM | [17] 34.3 µM
not listed: [6] | [8] | [12]
inactive: all other assays above

C=C1C[C@H]2O[C@@H]3[C@@H]4[C@H](CC[C@@](C)(O)[C@@H]42)[C@H](C)COC3(C)[C@@H](OC(=O)CCCCCCC)C[C@H]1O (stereo not given in full)
not listed: [4] | [19] | [20]
inactive: all other assays above

C=C[C@@](C)(O)CC[C@@H]1[C@@]2(C)CCCC(C)(C)[C@@H]2CC[C@@]1(C)O
not listed: [8] | [17]
inactive: all other assays above

COC(=O)[C@@]1(C)CCC[C@]2(C)c3cc(OC)ccc3CC[C@@H]12
not listed: [9] | [16]
inactive: all other assays above

COc1cc2c(cc1OC)[C@@H](c1ccc3c(c1)OCO3)C(C)[C@@H](C)C2=O (stereo not given in full)
active: [6] 11.7 µM | [9] 9.33 µM
not listed: [20]
inactive: all other assays above

CN1CCc2cc3c(c4c2C1(C)C(=O)c1cc(O)ccc1-4)OCO3 (stereo not given)
active: [20] 1.18 µM | [6] 13.2 µM
not listed: [9] | [17]
inactive: all other assays above

CC1=C(C)C(=O)OC(C(C)C2(O)CCC3C4C5OC5C5(O)CC=CC(=O)C5(C)C4CCC32C)C1 (stereo not given)
active: [20] 23.5 µM
not listed: [9] | [17]
inactive: all other assays above

COc1ccc([C@@H]2c3cc4c(cc3C[C@H](C)C2C)OCO4)cc1OC (stereo not given in full)
active: [15] 7.41 µM
not listed: [6] | [16] | [17] | [19] | [20]
inactive: all other assays above

C/C1=C/[C@@H](C)[C@H](O)C/C=C/CC/C=C/C(=O)O[C@@H]1[C@H](C)C(=O)CCCC1CC(=O)NC(=O)C1
active: [20] 4.69 µM | [6] 20.9 µM
not listed: [7] | [17] | [19]
inactive: all other assays above
